# IMPase Li cell: qHTS Assay for Identifying the Cell-Membrane Permeable IMPase Inhibitors: Potentiation with Lithium | CHO-M1 cells, IP1 TR-FRET (IP-One), carbachol + lithium | Potency, µM (series often up to 59.4 µM), actives largely listed as inhibitors | 0.35% of 210,000 active | AID 1457, 2008; active means well fitted curve in the direction sought with a large enough effect; inconclusive means small, poorly fitted or top-dose-only effect, or another doubt; inactive means no such curve, though single readings can be large; an effect the other way counts as inactive or inconclusive;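 further: IP1 builds up when IMPase is blocked and the TR-FRET signal falls; nearly all actives have a fitted effect of over 50% in size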
#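 CHO cells stably expressing M1 receptor (2000/well, cultured 16–30 h) treated 30 min at 37C with compound plus low lithium. Cytosolic IP1 by TR-FRET (665/620 ratio and 620 channel) after 10 min lysis; AC50 by Hill fit.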
# IMPase inh: qHTS Assay for Identifying the Cell-Membrane Permeable IMPase Inhibitors. inhibition (IP1 accumulation), % at 46.1 µM. AID 901, 2007. CHO-M1 cells, IP1 accumulation, HTRF TR-FRET ratio. Inositol monophosphatase 1 (Rattus norvegicus), P97697. 120,000 tested, under 10 active; active means well fitted curve in the direction sought with a large enough effect in the signal ratio, not every such curve was filed as active; inconclusive means small, poorly fitted or top-dose-only effect, or a change in a side signal; inactive means no such curve, though single readings can be large or run the other way; the % refers to the signal ratio;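 further: cells stimulated with carbachol in lithium chloride buffer; higher means more IMPase inhibition seen as more IP1 and lower FRET ratio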
#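 Measured: the HTRF emission ratio (665/620 nm) plus the 620 nm donor channel, each fitted to the Hill equation to give AC50. Cells were CHO-M1 given compounds up to 46 uM and a 30 min carbachol stimulation at 37C.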
# 12-hLO inh: qHTS Assay for Inhibitors of 12-hLO (12-human lipoxygenase); AID 1452, 2008; Potency, µM (titrated, usually from 57.1 µM), most hits filed as inhibitors; 0.12% of 150,000 active; Polyunsaturated fatty acid lipoxygenase ALOX12 (Homo sapiens), P18054; purified 12-hLO, xylenol orange hydroperoxide absorbance; active means well fitted curve in the direction sought with a large enough effect; inconclusive means small, poorly fitted or top-dose-only effect, or another doubt; inactive means no such curve, though single readings can be large; an effect the other way counts as inactive or inconclusive; further: nearly all actives have a fitted effect of over 55% in size
#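 Purified human 12hLO (150 nM final) was preincubated with compounds for 15 min at room temperature in 25 mM Hepes pH 7.0, 0.01% Triton X-100, then reacted with 40 uM arachidonic acid for 30 min. Hydroperoxide was detected with ferrous iron/xylenol orange.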
# ALDH1A1 inh: qHTS Assay for Inhibitors of Aldehyde Dehydrogenase 1 (ALDH1A1) | AID 1030, 2008 | Aldehyde dehydrogenase 1A1 (Homo sapiens), P00352 | Purified ALDH1A1, NADH fluorescence, propionaldehyde substrate | Potency, µM (titrated, usually from 75.3 µM), usual class: inhibitors | 7.3% of 220,000 active
# Target sequence (P00352 whole entry, looked up): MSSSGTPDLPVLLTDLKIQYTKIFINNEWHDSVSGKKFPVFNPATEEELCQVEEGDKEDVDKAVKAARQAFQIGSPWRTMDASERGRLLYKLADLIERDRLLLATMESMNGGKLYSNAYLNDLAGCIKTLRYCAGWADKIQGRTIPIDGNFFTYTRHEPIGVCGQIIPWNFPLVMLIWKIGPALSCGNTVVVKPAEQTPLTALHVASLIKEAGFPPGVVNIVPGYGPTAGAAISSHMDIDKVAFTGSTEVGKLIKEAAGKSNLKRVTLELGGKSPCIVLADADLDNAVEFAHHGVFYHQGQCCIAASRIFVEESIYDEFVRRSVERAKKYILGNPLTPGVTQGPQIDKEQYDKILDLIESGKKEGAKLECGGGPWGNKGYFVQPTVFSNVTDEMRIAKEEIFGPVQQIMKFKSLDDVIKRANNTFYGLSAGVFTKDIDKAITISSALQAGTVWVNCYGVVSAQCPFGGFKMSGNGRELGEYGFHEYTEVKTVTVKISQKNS
# PNC assembly inh: High Content Assay for Compounds that inhibit the Assembly of the Perinucleolar Compartment | activity change (PNC), negative = inhibition, % at 10 µM | 3.1% of 140,000 active | PC3M PTB-GFP, PNC prevalence imaging, 16 h; active compounds read low;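 active means readout at or below -70, meaning at least 70% loss of cells showing the perinucleolar compartment, a nuclear body marking cancer cells; inconclusive means readout between -30 and a set limit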
#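 PC3M cells stably expressing PTB-GFP, 750–1000 cells/well, treated 16 h at 37 °C with compound (23 nl of library stock), in duplicate. After paraformaldehyde fixation and Hoechst stain, imaged at 20x; PNC prevalence scored by image analysis.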
# HPGD inh: qHTS Assay for Inhibitors of HPGD (15-Hydroxyprostaglandin Dehydrogenase); 15-hydroxyprostaglandin dehydrogenase [NAD(+)] (Homo sapiens), P15428; purified HPGD, NADH fluorescence kinetic, PGE2 substrate; Potency, µM, most hits filed as inhibitors; 4.3% of 150,000 active
# Target sequence (P15428 whole entry, looked up): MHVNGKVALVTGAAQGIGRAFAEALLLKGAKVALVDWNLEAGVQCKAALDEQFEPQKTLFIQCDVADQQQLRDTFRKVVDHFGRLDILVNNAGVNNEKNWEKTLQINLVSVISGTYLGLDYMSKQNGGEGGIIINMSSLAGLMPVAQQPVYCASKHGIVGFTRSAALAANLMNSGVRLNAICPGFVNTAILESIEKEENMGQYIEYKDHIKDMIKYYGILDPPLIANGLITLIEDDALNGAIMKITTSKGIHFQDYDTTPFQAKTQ
#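 NADH formation kinetics: reaction with 30 uM PGE2 and 1 mM NAD+ (final), 20 nM enzyme, Tris-HCl pH 8 with Tween 20, after 15 min compound preincubation at room temperature. Fluorescence change, last versus first of five reads.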
# A number is an active result; - = inactive; ? = inconclusive; . = no result given; [ ] = dose if it differs, or a comment. Compounds with a hit are over-represented: about 11% of the library has one in this group of screens. Unless noted, the call rests on the fitted dose curve; in most records, active means well fitted inhibition curve with a large enough effect (not every such curve was filed as active); inconclusive means small, poorly fitted or top-dose-only effect, or another doubt; inactive means no such curve, though single readings can be large or run the other way.
SMILES,IMPase Li cell,IMPase inh,12-hLO inh,ALDH1A1 inh,PNC assembly inh,HPGD inh
NC(=O)C1CCN(C(=O)c2ccco2)CC1,-,-,-,-,-81,-
CCOC(=O)CSc1nc(-c2ccc(C)cc2C)cc(-c2ccccc2)c1C#N,.,-,.,.,.,.
CCC(C)(C)n1nnnc1C(c1ccc2ncccc2c1)N1CCCC(C)C1 (stereo not drawn),-,-,-,-,-,-
Cc1ccc(S(=O)(=O)/N=C(/NC(=S)Nc2ccccc2)c2ccccc2)cc1,-,-,-,?,-,-
CCn1cc(C(=O)NCc2ccco2)c(=O)c2cc(S(=O)(=O)N3CCC(C)CC3)ccc21,-,-,-,?,-,-
CC(=O)Nc1nc2c(c3c1c(=O)oc1ccccc13)CC(C)CC2 (stereo not drawn),-,-,-,?,-100.0,?
CCOC(=O)c1ccccc1NC(=O)CN(c1ccccc1)S(=O)(=O)N(C)C,-,?,-,28.2µM,-,-
COc1ccc2c(c1)C(=O)N(c1ccc(C)cc1C)C(=O)C2,-,.,-,?,-,?
COc1ccccc1/C=C/C(=O)N1CCOCC1,-,-,-,-,-,?
C=CCSc1nnc(NC(=O)CSc2nc(CCC)cc(=O)[nH]2)s1,-,-,-,-,-,20µM
COc1ccc(C(=O)CC2(O)C(=O)N(CCc3ccccc3)c3ccc(Br)cc32)cc1OC (stereo not drawn),.,-,.,.,.,.
O=C(N/N=C/C=C/c1ccccc1[N+](=O)[O-])c1cc(-c2cccnc2)nc2ccccc12,-,-,-,14µM,-84,-
COc1ccc(NS(=O)(=O)c2cc(NC(=O)c3ccncc3)ccc2N2CCOCC2)cc1,-,.,-,-,-,-
Cc1cc(C(=O)CSc2nc3ccccc3c(=O)[nH]2)c(C)n1C,-,-,-,-,?,22µM
CC(C)(C)C(=O)[C@@H]1[C@@H]2C(=O)N(c3ccc4c(c3)OCCO4)C(=O)[C@@H]2C2c3ccccc3C=CN21 (stereo partly drawn),-,-,-,?,-,?
CCCc1cc2c(=O)c(-c3ccc4c(c3)OCCO4)c(C)oc2cc1OS(C)(=O)=O,-,-,-,0.355µM,?,-
COc1ccc(C2/C(=C(/O)c3ccccc3)C(=O)C(=O)N2CO)cc1 (stereo not drawn),-,-,-,?,-,-
CCC(C)(C)n1nnnc1C(c1ccc2ncccc2c1)N1CCN(c2nc3ccccc3s2)CC1 (stereo not drawn),-,-[1.84 µM],-,-,-86,-
COC(=O)CN1C(=O)C(O)(CC(=O)c2ccccc2)c2ccccc21 (stereo not drawn),-,-,-,4.5µM,?,-
COc1ccc(CNC(=O)C(c2cccs2)N(Cc2ccco2)C(=O)Cc2cccs2)cc1 (stereo not drawn),-,-,-,2µM,-,-
COc1ccc(CC(=O)NNc2ncnc3c2cnn3Cc2ccccc2)cc1OC,.,.,.,10µM,.,.
C[C@H]1Cc2c(-c3ccccc3)nc3c(c2CO1)CN(C(=O)c1cccnc1)CC3,-,.,-[11.4 µM],-[13.5 µM],.,-
CCSc1nc(N2CCOCC2)c2c(c1C#N)CCCC2,.,-,-,22µM,-,.
Cc1ccc(N2C(=O)C3C4C=CC(CNC(=S)Nc5ccc(Cl)cc5)(O4)C3C2=O)cc1 (stereo not drawn),-,.,?,0.316µM,?,?
Nn1c(Cc2cccc3ccccc23)nnc1SCc1ccccc1,-,.,-,-,-,12.6µM
SMILES,IMPase Li cell,IMPase inh,12-hLO inh,ALDH1A1 inh,PNC assembly inh,HPGD inh
Cc1cccc(C)c1-n1c(C)cc(/C=C2\NC(=O)NC2=O)c1C,-,-,-,16µM,-,?
Cc1cc(C)c(OCC(=O)Nc2ccc3c(c2)OCO3)cc1C,10µM,-,-,?,?,-
CCn1c(-c2ccc(C)cc2)n[nH]c1=S,-,-,-,-,-,-
Cn1c(SCc2n[nH]c(=S)o2)nnc1-c1ccccc1,-,.,-,-,?,-
O=C(/C=C/c1c(Cl)nc2ccccn12)N1CCCCC1,-,.,.,11µM,.,.
COC(=O)c1sc(N2C(=O)C(O)=C(C(=O)c3ccc(C)o3)C2c2ccc(F)cc2)nc1C (stereo not drawn),7.9µM,?,-,?,-,8.9µM
COc1ccc(NC(=O)CSc2ccc(F)cc2)cc1S(=O)(=O)N1CCCCC1,-,.,-,15µM,-,-
O=c1cc(CO)oc(C(Nc2ccccn2)c2cccc(F)c2)c1O (stereo not drawn),-,-,?,32µM,-,-
CC1(c2ccccc2)NC(=O)N(Cc2ccc([N+](=O)[O-])cc2)C1=O (stereo not drawn),-,-,-,-,-,-
CCOc1ccc(C2c3c(oc4cc(C)c(C)cc4c3=O)C(=O)N2CCCN2CCOCC2)cc1 (stereo not drawn),-,-,-,7.9µM,-,-
Cc1ccc(CNC(=O)CCCCn2c(=O)c3ccccc3n(Cc3ccc(Cl)cc3)c2=O)cc1,.,-,.,.,.,.
O=C1NC2=C(C(=O)c3ccccc32)C(c2ccccc2)N1 (stereo not drawn),-,-,-,15.8µM,-,-
CC(C)(C)C(=O)c1sc2nc(-c3cccs3)cc(C(F)(F)F)c2c1N,-,-,-,?,-,?
Cc1cc(C(=O)N/N=C/C=C/c2ccccc2[N+](=O)[O-])c(C)o1,-,.,.,5.6µM,.,.
C=CCn1c(SCC(=O)NCCCC(=O)OCC)nc2scc(-c3ccco3)c2c1=O,-,.,.,?,.,.
CN1c2ccccc2C(C)(C)C12C=Nc1c(ccc3ccccc13)O2 (stereo not drawn),-,-,?,-,-,-
CN1CCN(C(=O)c2cnn3c(C(F)(F)F)cc(-c4cccs4)nc23)CC1,-,.,-,?,-,?
CCc1ccccc1-n1nnnc1-c1cnccc1C(F)(F)F,.,.,.,18µM,.,.
c1cncc(-c2nccc(NCc3cccs3)n2)c1,-,.,.,11.2µM,.,.
COc1ccc(NC(=O)CSc2nc3ccccc3c(=O)n2CCCN2CCC(C)CC2)c(OC)c1,-,.,.,-,.,.
O=C(O)c1ccccc1C(=O)Nc1nccs1,-,-,-,-,-,-
COc1ccccc1/C=C/C(=O)OCCN1CCOCC1,-,-,-,?,-87,?
O=S(=O)(c1ccccc1)N1CCC2(CC1)CN(c1ncccn1)C2,-,.,-,?,.,?
CC(=O)c1ccc(NC(=S)NNC(=O)NC2CCCCC2)cc1,-,.,.,1µM,.,.
O=C(NCc1cccs1)C1CCCCC1,-,-,-,-,?,14µM

# Source: PubChem BioAssay
